Measured values taken from PubChem BioAssay (EPA / NIEHS).
Inconclusive results are not listed. Active and inactive are the calls of the source. The calls were made as follows: active = hit-call score of the fitted dose curve at least 0.9, where 1 is the maximum; inconclusive = response in the unintended direction; inactive = score below 0.9.

test: CCTE_Deisenroth_AIME_384WELL_CTox_Inactive: Cytotoxicity Assessment (CTOX) in CCTE's 384-well Estrogen Receptor Transactivation Assay without AIME metabolic competence (metabolism negative), Deisenroth Lab (AID 2284039);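 also: cell viability via live-cell protease substrate cleaved to fluorescent probe; cells exposed 24 h to medium preincubated 2 h with alginate-water beads without S9; loss of fluorescence signal means loss of viability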
Description: CCTE_Deisenroth_AIME_384WELL (AIME metabolism assay) is a cell-based, single-readout assay that uses VM7Luc4E2, a human mammary gland/breast cell line, with measurements taken at 24 hour after chemical dosing in a 384-well plate.CCTE_Deisenroth_AIME_384WELL_CTox_Inactive is one of four assay components measured or calculated from the CCTE_Deisenroth_AIME_384WELL assay. It is designed to make measurements of a protease substrate, a type of viability indicator, as detected with substrate cleavage to a fluorescent probe in living cells.CCTE_Deisenroth_AIME_384WELL_CTox_Inactive is a component of the CCTE_Deisenroth_AIME_384WELL assay that measures the effect of retroftting the VM7Luc ERTA assay with the Alginate Immobolization of Metabolic Enzymes (AIME) metabolism method. AIME is optimized to impart phase I hepatic metabolism using phenobarbital/beta-naphthoflavone induced hepatic S9 from male Sprague Dawley rats. Parent chemicals are incubated for 2 hours in the AIME assay prior to transfer to the VM7Luc ERTA assay plate. […] This endpoint evaluates cytotoxicity in metabolism negative mode. Using a type of flourescent probe in VM7Luc cells, loss-of-signal activity can be used to understand loss of viability. This assay endpoint, CCTE_Deisenroth_AIME_384WELL_CTox_Inactive, was analyzed with bidirectional fitting in the ERTA assay.
The AIME procedure consists of a preparative "pre-stamping" step using a barium chloride/poly-L-lysine (PLL) solution followed by "stamping" the lid in alginate-hepatic S9 (metabolism positive) or alginate-water (metabolism negative) to form microspheres. Once stamping is completed, the AIME lids are placed in duplicate microplates (metabolism positive or negative) containing chemical solutions and incubated for two hours to facilitate metabolic reactions. The conditioned medium, containing parent chemical or metabolites, is then transferred to the cell-based VM7Luc Estrogen Receptor Transactivation Assay (ERTA) for 24 hours. A typical experimental design tests a 10-point concentration series (0.002 - 200 uM) for 8 compounds (96-well format)1 or 32 compounds (384-well format)2 in single technical replicate. AIME assay controls include trans-stilbene (bioactivated control) and ethylparaben (bioinactivated control). ERTA assay plate controls include 17-beta estradiol (positive control) and DMSO (solvent control). Experiments typically comprise a minimum of four experimental replicates (n=4).

For `Cc1ccc([N+](=O)[O-])cc1`, which outcome is on record?
The outcome was “inactive”.

Which outcome does the source give for `CN(C)C(=O)Nc1ccc(Cl)cc1` here?
The outcome was “inactive”.

Which outcome does the source give for `OCCCBr` here?
Its outcome is “inactive”.

For `OCCOCCO`, which outcome is on record?
Its outcome is “inactive”.

Which outcome does the source give for `Nc1ccc(Cl)cc1N` here?
The outcome was “inactive”.

With `CCOc1cccc(C2(N3CCN(c4ccccc4)CC3)CCC(C)CC2)c1` (stereo not drawn) as the molecule, how does the outcome read?
The outcome was “inactive”.

Which outcome does the source give for `CCCCCCCCOC(=O)c1ccc(C(=O)OCCCCCCCC)c(C(=O)OCCCCCCCC)c1` here?
Its outcome is “inactive”.

Which outcome does the source give for `Cc1ccc(N)c(N)c1` here?
The outcome was “inactive”.

With `Oc1ccc2ccc3cccc4ccc1c2c34` as the molecule, how does the outcome read?
The outcome was “inactive”.

For `CNC(=O)Oc1cccc2c1OC(C)(C)C2`, which outcome is on record?
The outcome was “inactive”.

Which outcome does the source give for `Cc1cccc(N)c1N` here?
Its outcome is “inactive”.

Which AC50 does the source give for `Clc1ccc(C(c2ccc(Cl)cc2)C(Cl)(Cl)Cl)cc1` here?
The AC50 was 160 µM (active).

Which outcome does the source give for `c1ccc(N=Nc2ccccc2)cc1` here?
The outcome was “inactive”.

For `O=[N+]([O-])c1ccc(Oc2ccc(Cl)cc2Cl)cc1`, which outcome is on record?
The outcome was “inactive”.

For `O=C(Nc1ccccc1)c1ccccc1I`, which outcome is on record?
The outcome was “inactive”.

With `[O-][Cl+]O` as the molecule, how does the outcome read?
The outcome was “inactive”.

With `CCOC(=O)[C@]1(c2ccccc2)Oc2ccccc2[C@@H]1N` as the molecule, how does the outcome read?
The outcome was “inactive”.

With `Cc1cc(N=Nc2ccccc2C)ccc1N` as the molecule, how does the AC50 read?
Its AC50 is 103 µM (active).

For `CCCCCCCCn1sccc1=O`, which AC50 is on record?
Its AC50 is 93.9 µM (active).

For `C[N+](C)(C)CC1CO1` (stereo not drawn), which outcome is on record?
Its outcome is “inactive”.

Which AC50 does the source give for `CCCCCOC(=O)c1ccccc1C(=O)OCCCCC` here?
Its AC50 is 19.8 µM (active).

With `ClCCOCCCl` as the molecule, how does the outcome read?
Its outcome is “inactive”.

With `CN(C)[C@@H]1C(=O)C(C(N)=O)=C(O)[C@@]2(O)C(=O)C3=C(O)c4c(O)cccc4[C@@](C)(O)[C@H]3C[C@@H]12` as the molecule, how does the AC50 read?
Its AC50 is 103 µM (active).
